Experimental data from PubChem BioAssay (EPA / NIEHS).
Results filed as inconclusive are left out. Calls of active or inactive are those of the source. Rule for the calls, unless noted: active = hit-call score of the fitted dose curve at least 0.9, where 1 is the maximum; inactive = score below 0.9.

Legend:
[1] = read-out: Monocyte Chemoattractant Protein-1 (MCP1), CCL2 (gene 6347); experiment: BSK_LPS_MCP1: BioMAP Diversity Plus: LPS Assay for Monocyte Chemoattractant Protein-1 (MCP1) Biomarker Activity (AID 2283081); conditions: primary human HUVEC with PBMC; actives raise or lower the signal;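 for AC50: secreted MCP-1 protein quantified by ELISA in culture supernatant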
In short: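 Values derive from bidirectional fitting against DMSO of ELISA-measured MCP-1 in a human primary endothelial and mononuclear cell co-culture, 24 h after chemical addition under LPS activation.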

[2] = BSK_LPS_PGE2: BioMAP Diversity Plus: LPS Assay for Prostaglandin E2 (PGE2) Biomarker Activity (AID 2283082); conditions: primary human HUVEC with PBMC; actives raise or lower the signal;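 for AC50: secreted prostaglandin E2 measured by ELISA in LPS-stimulated co-culture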
In short: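 Endpoint derived from bidirectional curve fitting versus DMSO of ELISA-measured PGE2 in LPS-stimulated human primary vascular co-culture (HUVEC with PBMC) harvested at 24 h.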

[3] = read-out: Macrophage colony-stimulating factor (MCSF), CSF1 (gene 1435); experiment: BSK_LPS_MCSF: BioMAP Diversity Plus: LPS Assay for Macrophage colony-stimulating factor (MCSF) Biomarker Activity (AID 2283083); conditions: primary human HUVEC with PBMC; actives raise or lower the signal
In short: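 Bidirectional fit versus DMSO of ELISA-measured M-CSF in co-cultured human umbilical vein endothelial cells and PBMC, sampled 24 h after dosing.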

[4] = read-out: Tissue Factor, F3 (gene 2152); experiment: BSK_LPS_TissueFactor: BioMAP Diversity Plus: LPS Assay for Tissue Factor Biomarker Activity (AID 2283084); conditions: primary human HUVEC with PBMC; actives raise or lower the signal
In short: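 Read-out: CD142 ELISA, 24 h. System: LPS-driven human endothelial/PBMC co-culture. Analysis: up- or down-signal fitted against DMSO.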

[5] = read-out: Tumor necrosis factor (Homo sapiens) (UniProt P01375); experiment: BSK_LPS_TNFa: BioMAP Diversity Plus: LPS Assay for Tumour Necrosis Factor alpha (TNFa) Biomarker Activity (AID 2283085); conditions: primary human HUVEC with PBMC; actives raise or lower the signal
In short: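 Primary human vascular co-culture of HUVEC and PBMC; TNFa ELISA 24 h after treatment, analysed as increase or decrease relative to DMSO control.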

[6] = read-out: Vascular cell adhesion molecule 1 (VCAM1), VCAM1 (gene 7412); experiment: BSK_LPS_VCAM1: BioMAP Diversity Plus: LPS Assay for Vascular cell adhesion molecule 1 (VCAM1) Biomarker Activity (AID 2283086); conditions: primary human HUVEC with PBMC; actives raise or lower the signal
In short: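 Primary human vascular co-culture (umbilical vein endothelium plus PBMC) stimulated with LPS received chemical; 24 h later VCAM-1 was read by ELISA. Overt cytotoxicity was assessed by sulforhodamine B staining of parallel cultures at the same time point.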

CD38, CD38 (gene 952) = experiment: BSK_SAg_CD38: BioMAP Diversity Plus: SAg Assay for CD38 Biomarker Activity (AID 2283087); conditions: primary human HUVEC with PBMC; actives raise or lower the signal
In short: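 Fluorescence ELISA of cell-surface CD38 served as the read-out, with either increase or decrease fitted against DMSO controls. Cells were a human umbilical vein endothelium plus PBMC co-culture under SEB/TSST-1 stimulation, measured 24 h after dosing.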

CD40, CD40 (gene 958) = experiment: BSK_SAg_CD40: BioMAP Diversity Plus: SAg Assay for CD40 Biomarker Activity (AID 2283088); conditions: primary human HUVEC with PBMC; actives raise or lower the signal
In short: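 Endpoint derived by fitting increases or decreases versus DMSO controls. CD40 is detected by fluorescence ELISA in a human vascular co-culture of endothelium and PBMC at 24 h.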

CD69, CD69 (gene 969) = experiment: BSK_SAg_CD69: BioMAP Diversity Plus: SAg Assay for CD69 Biomarker Activity (AID 2283089); conditions: primary human HUVEC with PBMC; actives raise or lower the signal;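 for AC50: cell surface CD69 protein quantified by ELISA with fluorescence detection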
In short: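 Values derive from bidirectional fitting relative to DMSO vehicle. Cells: umbilical vein endothelium plus peripheral blood mononuclear cells, treated 24 h before fluorescent ELISA for CD69.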

[7] = read-out: Monocyte Chemoattractant Protein-1 (MCP1), CCL2 (gene 6347); experiment: BSK_SAg_MCP1: BioMAP Diversity Plus: SAg Assay for Monocyte Chemoattractant Protein-1 (MCP1) Biomarker Activity (AID 2283090); conditions: primary human HUVEC with PBMC; actives raise or lower the signal
In short: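 MCP-1 levels in the endothelial–PBMC SAg co-culture were quantified by ELISA at 24 h post-dosing; both increases and decreases versus DMSO scored. Cytotoxicity monitored by SRB total protein in parallel cultures.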

[8] = read-out: E-selectin (Homo sapiens) (UniProt P16581); experiment: BSK_SAg_Eselectin: BioMAP Diversity Plus: SAg Assay for Eselectin Biomarker Activity (AID 2283091); conditions: primary human HUVEC with PBMC; actives raise or lower the signal
In short: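 Endpoint values derive from bidirectional fitting relative to DMSO, using ELISA-measured E-selectin in a human vascular co-culture (umbilical vein endothelium plus PBMC) sampled 24 h after dosing.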

[9] = read-out: Monokine induced gamma interferon (MIG), CXCL9 (gene 4283); experiment: BSK_SAg_MIG: BioMAP Diversity Plus: SAg Assay for Monokine induced gamma interferon (MIG) Biomarker Activity (AID 2283092); conditions: primary human HUVEC with PBMC; actives raise or lower the signal
In short: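 Values reflect bidirectional fitting of ELISA-measured MIG against DMSO vehicle, taken 24 h after dosing of a co-culture of human umbilical vein endothelial cells and peripheral blood mononuclear cells.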

[10] = read-out: Interleukin-8 (IL8), CXCL8 (gene 3576); experiment: BSK_SAg_IL8: BioMAP Diversity Plus: SAg Assay for Interleukin-8 (IL8) Biomarker Activity (AID 2283094); conditions: primary human HUVEC with PBMC; actives raise or lower the signal
In short: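 In this co-culture of human umbilical vein endothelium with peripheral blood mononuclear cells, IL-8 is assayed by ELISA at 24 h. DMSO serves as baseline for bidirectional curve fitting.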

[11] = BSK_SAg_Proliferation: Cell Proliferation Assessment in the BioMAP Diversity Plus: SAg Assay (AID 2283095); conditions: primary human HUVEC with PBMC;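 note: relative cell number as total protein by SRB absorbance in sub-confluent culture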
In short: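 Readout is SRB-stained protein (560 nm) in a primary human HUVEC and PBMC co-culture; sub-confluent cultures are read at 96 h. Activity is fitted bidirectionally using DMSO as baseline.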

[12] = BSK_SAg_SRB: Viability Assessment in the BioMAP Diversity Plus: SAg Assay (AID 2283096); conditions: primary human HUVEC with PBMC;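 note: cells read one day after compound addition; hits may be either gain or loss of signal compared with DMSO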
In short: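 Endothelial/PBMC primary human co-culture; compound 24 h; fix 10% TCA, stain 0.1% SRB, A560; protein content as cytotoxicity proxy; bidirectional curve fit, DMSO = baseline.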

[13] = BSK_SAg_PBMCCytotoxicity: PBMC Cytotoxicity Assessment in the BioMAP Diversity Plus: SAg Assay (AID 2283093); conditions: primary human HUVEC with PBMC;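 note: PBMC viability measured as Alamar Blue reduction fluorescence at 546/580 nm; fitted both ways against DMSO so a hit may be loss or gain of signal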;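 for AC50: PBMC superantigen activated with SEB plus TSST-1 one hour after compound addition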
In short: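 Human umbilical vein endothelial cells co-cultured with PBMC; PBMC (75,000/well) pre-treated with compound 1 h, then activated with SEB and TSST-1 (20 ng/mL final each) for 90 h. Alamar Blue added 6 h, fluorescence 546/580 nm; bidirectional fit versus DMSO.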

[14] = target: human CYP2A6, CYP2A6 (gene 1548) (UniProt P11509); experiment: NVS_ADME_hCYP2A6: NovaScreen (NVS) CYP450-related Enzyme Activity (ADME) Assay for human CYP2A6 (AID 2283099; active = hit-call score of the fitted dose curve at least 0.9, where 1 is the maximum)
In short: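 Loss of fluorescence signal relative to acetonitrile vehicle reported CYP2A6 inhibition in a cell-free system using insect-cell-derived enzyme. Readings were taken at 0.5 h; top concentration in follow-up dose series was 20 uM.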

[15] = target: human CYP1A1, CYP1A1 (gene 1543) (UniProt P04798); experiment: NVS_ADME_hCYP1A1: NovaScreen (NVS) CYP450-related Enzyme Activity (ADME) Assay for human CYP1A1 (AID 2283100; active = hit-call score of the fitted dose curve at least 0.9, where 1 is the maximum)
In short: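 Inhibition of recombinant CYP1A1 turnover was assessed fluorometrically in a biochemical format 1 h after compound exposure. Testing began at 10 uM in duplicate and progressed to concentration series reaching 20 uM, with on-plate positive and negative controls.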

[16] = target: human CYP2B6, CYP2B6 (gene 1555) (UniProt P20813); experiment: NVS_ADME_hCYP2B6: NovaScreen (NVS) CYP450-related Enzyme Activity (ADME) Assay for human CYP2B6 (AID 2283101; active = hit-call score of the fitted dose curve at least 0.9, where 1 is the maximum)
In short: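 Compounds were first screened in duplicate at 10 uM against recombinant enzyme, with the fluorescent product measured after 1 hour. Active compounds were retested over a concentration series. Loss of fluorescence versus acetonitrile control was scored as reduced enzyme activity.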

Measured: AC50

Tumor necrosis factor (Homo sapiens), sequence (P01375 whole entry, looked up): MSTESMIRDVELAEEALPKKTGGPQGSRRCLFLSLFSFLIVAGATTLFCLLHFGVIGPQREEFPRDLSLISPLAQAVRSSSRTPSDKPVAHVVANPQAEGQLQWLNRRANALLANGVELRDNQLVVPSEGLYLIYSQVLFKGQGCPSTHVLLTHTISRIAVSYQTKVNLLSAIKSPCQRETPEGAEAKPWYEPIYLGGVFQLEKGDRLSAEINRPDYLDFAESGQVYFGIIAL
E-selectin (Homo sapiens), sequence (P16581 whole entry, looked up): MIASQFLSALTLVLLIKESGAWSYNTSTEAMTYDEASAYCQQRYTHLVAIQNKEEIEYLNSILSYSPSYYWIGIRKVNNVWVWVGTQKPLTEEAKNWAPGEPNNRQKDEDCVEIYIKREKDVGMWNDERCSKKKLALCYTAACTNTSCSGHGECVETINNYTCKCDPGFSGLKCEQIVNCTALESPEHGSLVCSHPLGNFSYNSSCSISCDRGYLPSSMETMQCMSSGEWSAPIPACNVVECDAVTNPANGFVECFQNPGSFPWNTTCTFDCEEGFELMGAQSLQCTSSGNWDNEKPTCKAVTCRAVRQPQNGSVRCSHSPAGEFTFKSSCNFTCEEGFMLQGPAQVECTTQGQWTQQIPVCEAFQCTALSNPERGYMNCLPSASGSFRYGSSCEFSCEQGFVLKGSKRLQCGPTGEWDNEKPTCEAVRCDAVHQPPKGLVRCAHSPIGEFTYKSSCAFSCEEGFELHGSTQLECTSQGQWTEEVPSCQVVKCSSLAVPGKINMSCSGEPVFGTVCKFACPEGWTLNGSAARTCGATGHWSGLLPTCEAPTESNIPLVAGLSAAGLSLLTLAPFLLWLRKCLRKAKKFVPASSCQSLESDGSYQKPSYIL
human CYP2A6, CYP2A6 (gene 1548), sequence (P11509 whole entry, looked up): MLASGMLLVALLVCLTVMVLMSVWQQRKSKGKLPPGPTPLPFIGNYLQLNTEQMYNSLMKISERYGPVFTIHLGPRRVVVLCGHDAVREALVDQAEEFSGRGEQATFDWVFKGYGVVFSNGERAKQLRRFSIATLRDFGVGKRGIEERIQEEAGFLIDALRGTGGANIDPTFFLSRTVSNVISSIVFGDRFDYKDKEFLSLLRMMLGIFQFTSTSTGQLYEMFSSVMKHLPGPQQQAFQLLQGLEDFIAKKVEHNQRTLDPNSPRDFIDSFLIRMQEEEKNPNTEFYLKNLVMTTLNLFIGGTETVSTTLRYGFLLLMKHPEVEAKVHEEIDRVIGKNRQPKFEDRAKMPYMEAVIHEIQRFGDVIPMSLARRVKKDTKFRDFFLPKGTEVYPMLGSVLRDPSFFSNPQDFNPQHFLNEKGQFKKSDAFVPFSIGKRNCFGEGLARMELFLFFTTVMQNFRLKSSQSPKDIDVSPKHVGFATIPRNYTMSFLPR
human CYP1A1, CYP1A1 (gene 1543), sequence (P04798 whole entry, looked up): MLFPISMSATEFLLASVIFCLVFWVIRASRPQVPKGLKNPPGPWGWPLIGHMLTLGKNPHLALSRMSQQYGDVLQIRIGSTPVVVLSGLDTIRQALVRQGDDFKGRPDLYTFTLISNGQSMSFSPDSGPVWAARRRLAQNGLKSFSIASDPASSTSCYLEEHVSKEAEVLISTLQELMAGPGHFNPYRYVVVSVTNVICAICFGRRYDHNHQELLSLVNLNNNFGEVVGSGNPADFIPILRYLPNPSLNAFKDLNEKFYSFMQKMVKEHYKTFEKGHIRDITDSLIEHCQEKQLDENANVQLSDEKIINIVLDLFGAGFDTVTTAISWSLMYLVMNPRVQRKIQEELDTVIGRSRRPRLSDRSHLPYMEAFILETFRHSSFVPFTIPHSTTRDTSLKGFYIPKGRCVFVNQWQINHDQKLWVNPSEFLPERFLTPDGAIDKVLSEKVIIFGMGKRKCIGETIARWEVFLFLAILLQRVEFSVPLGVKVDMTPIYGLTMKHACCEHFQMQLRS
human CYP2B6, CYP2B6 (gene 1555), sequence (P20813 whole entry, looked up): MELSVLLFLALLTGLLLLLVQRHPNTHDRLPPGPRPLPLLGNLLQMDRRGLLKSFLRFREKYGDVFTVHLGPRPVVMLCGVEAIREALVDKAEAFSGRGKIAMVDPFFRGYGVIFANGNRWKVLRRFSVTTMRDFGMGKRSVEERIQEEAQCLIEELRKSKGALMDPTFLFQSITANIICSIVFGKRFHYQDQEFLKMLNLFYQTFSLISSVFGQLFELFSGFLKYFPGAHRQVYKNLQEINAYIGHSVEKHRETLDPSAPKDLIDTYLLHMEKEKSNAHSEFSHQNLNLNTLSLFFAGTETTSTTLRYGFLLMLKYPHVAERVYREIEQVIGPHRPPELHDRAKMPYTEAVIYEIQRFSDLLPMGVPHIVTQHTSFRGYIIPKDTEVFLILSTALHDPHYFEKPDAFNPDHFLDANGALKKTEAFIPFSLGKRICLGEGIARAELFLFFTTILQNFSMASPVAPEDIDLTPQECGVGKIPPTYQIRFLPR

CCCCCCCCCCCCCCCS(=O)(=O)Oc1ccccc1
active: [11] 6.39 µM
not listed: [13] | [14] | [15] | [16]
inactive: all other assays above

CC(=O)CC(C)(C)O
not listed: [14] | [15] | [16]
inactive: all other assays above

CC1=C(/C=C/C(C)=C/C=C/C(C)=C/C(=O)O)C(C)(C)CCC1
inactive: [1] | [4] | [7] | [10] | [12] | [14] | [16]
active: [2] 0.918 µM | [3] 4.31 µM | [5] 0.358 µM | [6] 24.3 µM | CD38, CD38 (gene 952) 21.9 µM | CD40, CD40 (gene 958) 20.5 µM | CD69, CD69 (gene 969) 8.54 µM | [8] 6.38 µM | [9] 36.5 µM | [11] 27.5 µM | [15] 1.43 µM

CCC(C)(C)C1CCC(O)CC1 (centres undefined)
not listed: [14] | [15] | [16]
inactive: all other assays above

c1ccc2c(c1)ccc1ccccc12
not listed: [13] | [14] | [15] | [16]
inactive: all other assays above

CCCCCCC(=O)O
not listed: [13] | [14] | [15] | [16]
inactive: all other assays above

CN(C)C=O
not listed: [13] | [14] | [15] | [16]
inactive: all other assays above

CCCCOCCO
not listed: [13] | [14] | [15] | [16]
inactive: all other assays above

CCN(CC)CCNc1ccc(CNC=O)c2sc3ccc(OC)cc3c(=O)c12
inactive: [14]
active: [1] 20 µM | [2] 4.06 µM | [3] 20 µM | [4] 25.5 µM | [5] 17.8 µM | [6] 14.4 µM | CD38, CD38 (gene 952) 26.7 µM | CD40, CD40 (gene 958) 27 µM | CD69, CD69 (gene 969) 24.9 µM | [7] 20 µM | [8] 20 µM | [9] 36.4 µM | [13] 12.9 µM | [10] 20 µM | [11] 7.57 µM | [12] 17.8 µM | [15] 6.62 µM

CCCCCCCCCCCCN1CCCC1=O
inactive: [2] | [4] | [5]
active: [1] 32.9 µM | [3] 32.6 µM | [6] 34.1 µM | CD40, CD40 (gene 958) 30.9 µM | CD69, CD69 (gene 969) 29.9 µM | [7] 29.6 µM | [8] 30.3 µM | [9] 36.8 µM | [13] 33 µM | [10] 20 µM | [11] 36.3 µM | [12] 30.9 µM

N#C[C@@H]1CC(F)(F)CN1C(=O)CNC1CC2CCC(C1)N2c1ncccn1 (some centres undefined)
inactive: [1] | [4] | [5] | [6] | [8] | [9]
active: [2] 0.939 µM | [3] 2.33 µM | CD38, CD38 (gene 952) 4.4 µM | CD40, CD40 (gene 958) 4.8 µM | CD69, CD69 (gene 969) 4.59 µM | [7] 6.57 µM | [10] 7.82 µM | [11] 9.88 µM | [12] 5.45 µM

CC(C)CCCCCCOC(=O)CCCCC(=O)OCCCCCCC(C)C
not listed: [13] | [14] | [15] | [16]
inactive: all other assays above

CCCCC(CC)COC(=O)CCCCC(=O)OCc1ccccc1 (centres undefined)
not listed: [14] | [15] | [16]
inactive: all other assays above
